The record followed here is PubChem BioAssay (Tox21).

Experiment [1] in a line: qHTS assay to identify small molecule antagonists of the thyroid receptor (TR) signaling pathway (AID 743065). Further: nearly all actives have a fitted effect of over 55% in size. Further: potency means the concentration at half of the fitted maximal effect. In a few lines: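 Antagonism measured as loss of luciferase signal in GH3 cells stably carrying a TRE-luciferase reporter, co-treated with compound and T3 (1 nM final) for 23.5 h at 37 C. Viability was read in the same well by CellTiter-Fluor.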
For orientation: In qHTS, concentration-response curves come from the screen itself.

Experiment [2] has as its system thyroid hormone receptor (rat, GH3 cells). The experiment is described as follows: qHTS assay to identify small molecule agonists of the thyroid receptor (TR) signaling pathway (AID 743066; calls by dose curve).
Experiment [3] in a line: qHTS assay to identify small molecule antagonists of the estrogen receptor alpha (ER-alpha) signaling pathway - cell viability counter screen (AID 743074; calls by dose curve; further: nearly all actives have a fitted effect of over 45% in size).
Experiment [4] can be described thus: qHTS assay to identify small molecule antagonists of the estrogen receptor alpha (ER-alpha) signaling pathway using the BG1 cell line - cell viability counter screen (AID 743081).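 Further: compound given together with 17beta-estradiol as the ER stimulus; nearly all actives have a fitted effect of over 45% in size.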
The target of another experiment is Aromatase (Homo sapiens) (UniProt P11511). The experiment is described as follows: qHTS assay to identify aromatase inhibitors (AID 743083). Further: nearly all actives have a fitted effect of over 55% in size. Further: potency means the concentration at half of the fitted maximal effect.
Experiment [5] can be described thus: qHTS assay to identify aromatase inhibitors - cell viability counter screen (AID 743084).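 Further: cells stimulated with testosterone during compound exposure; nearly all actives have a fitted effect of over 55% in size.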
The target of experiment [6] is Estrogen receptor (Homo sapiens) (UniProt P03372). The experiment is described as follows: qHTS assay to identify small molecule antagonists of the estrogen receptor alpha (ER-alpha) signaling pathway (AID 743069; active means well fitted curve in the direction sought with a large enough effect in the signal ratio in the repeat runs, not every such curve was filed as active; inconclusive means weak or mixed curves, or effect the other way; inactive means no such curve, though single readings can be large or run the other way; the % refers to the signal ratio; further: potency means the concentration at half of the fitted maximal effect). In a few lines:
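Fluorescence intensity from a beta-lactamase FRET substrate served as the read-out. Cells: HEK293 with stably integrated ER-alpha-UAS-bla reporter. Agonist 17beta-estradiol was co-added with compounds; incubation 18 hr at 37C, substrate 2 hr at room temperature.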

Experiment [7] shares this target. The experiment is described as follows: qHTS assay to identify small molecule agonists of the estrogen receptor alpha (ER-alpha) signaling pathway (AID 743075; calls by dose curve).
Experiment [8] has the same target. The experiment is described as follows: qHTS assay to identify small molecule agonists of the estrogen receptor alpha (ER-alpha) signaling pathway using the BG1 cell line (AID 743079). Further: nearly all actives have a fitted effect of over 20% in size. The conditions noted are these: BG1Luc4E2 cells, ERE-luciferase agonist, 22 h; activation: at 70.3 µM (top of the series).

The source made the active and inactive calls. Unless noted, the call rests on the fitted dose curve; in most records, active means well fitted curve in the direction sought with a large enough effect in the repeat runs; inconclusive means weak or mixed curves; inactive means no such curve, though single readings can be large; an effect the other way counts as inactive or inconclusive.

Aromatase (Homo sapiens), sequence (P11511 whole entry, looked up): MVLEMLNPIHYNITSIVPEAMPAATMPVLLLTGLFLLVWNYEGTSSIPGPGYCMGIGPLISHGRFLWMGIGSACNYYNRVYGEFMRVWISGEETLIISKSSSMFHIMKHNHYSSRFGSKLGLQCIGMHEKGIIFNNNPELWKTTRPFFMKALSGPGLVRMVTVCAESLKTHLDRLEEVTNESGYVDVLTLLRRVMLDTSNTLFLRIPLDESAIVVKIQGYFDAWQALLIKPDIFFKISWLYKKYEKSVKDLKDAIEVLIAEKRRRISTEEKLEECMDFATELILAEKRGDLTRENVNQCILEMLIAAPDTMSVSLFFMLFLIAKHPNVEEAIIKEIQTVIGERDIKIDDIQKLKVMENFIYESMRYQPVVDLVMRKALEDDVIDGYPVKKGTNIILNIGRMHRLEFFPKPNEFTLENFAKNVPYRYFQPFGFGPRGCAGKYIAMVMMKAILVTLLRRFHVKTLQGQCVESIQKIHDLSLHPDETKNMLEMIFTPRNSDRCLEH
Estrogen receptor (Homo sapiens), sequence (P03372 whole entry, looked up): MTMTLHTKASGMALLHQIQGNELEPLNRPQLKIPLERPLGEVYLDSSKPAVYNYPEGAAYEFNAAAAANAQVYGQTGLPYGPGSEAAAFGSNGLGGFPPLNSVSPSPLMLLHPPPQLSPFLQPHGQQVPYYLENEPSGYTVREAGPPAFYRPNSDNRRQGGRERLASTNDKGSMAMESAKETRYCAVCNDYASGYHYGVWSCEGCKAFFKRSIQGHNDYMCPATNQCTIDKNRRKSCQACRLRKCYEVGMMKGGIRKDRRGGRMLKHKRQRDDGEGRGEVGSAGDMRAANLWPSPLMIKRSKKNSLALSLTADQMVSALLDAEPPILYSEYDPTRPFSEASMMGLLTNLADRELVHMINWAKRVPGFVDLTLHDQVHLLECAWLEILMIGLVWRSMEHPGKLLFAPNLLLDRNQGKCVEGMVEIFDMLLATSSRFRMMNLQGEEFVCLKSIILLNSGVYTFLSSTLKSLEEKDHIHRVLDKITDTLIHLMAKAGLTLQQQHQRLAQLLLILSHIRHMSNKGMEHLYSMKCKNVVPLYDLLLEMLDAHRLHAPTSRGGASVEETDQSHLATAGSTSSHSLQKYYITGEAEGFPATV

For `Cc1ccccc1N1C(=O)c2cc(S(N)(=O)=O)c(Cl)cc2NC1C` (centres undefined), the Potency result (in experiment [1]; in [3]; in experiment [4]; with Aromatase (Homo sapiens); in experiment [5]) was “inactive” in each case. In addition, the outcome in experiment [2] was inactive.

Regarding `Cc1ccc(/C=N/n2c(-c3ccccc3)csc2=S)cc1`, the Potency in [1] was 23.7 µM (active). Also, the compound was called inactive in [2]. Also, the Potency entry in experiment [4] and in experiment [5] was “inactive” throughout.

Regarding `CCC(C)=O`, the Potency entry in experiment [1], in experiment [3], in experiment [4] and in [5] was “inactive” in each case. In addition, the outcome in experiment [2] was inactive.

In the case of `CN(C(=O)C(Cl)Cl)c1ccc(OC(=O)c2ccco2)cc1`, the Potency entry (in experiment [1]; in experiment [3]; in experiment [4]; with Aromatase (Homo sapiens); in [5]) was “inactive” each time. In addition, the result in [2] was inactive.

`CC(C)(C)C(=O)O`: the Potency result (in experiment [1]; in experiment [3]; in experiment [4]; with Aromatase (Homo sapiens); in experiment [5]) was “inactive” each time. Besides, in experiment [2], the outcome was inactive.

As to `CC[C@@H]([C@H](C)O)n1ncn(-c2ccc(N3CCN(c4ccc(OC[C@@H]5CO[C@@](Cn6cncn6)(c6ccc(F)cc6F)C5)cc4)CC3)cc2)c1=O`, in experiment [1], the Potency is 26.6 µM (active). Besides, the call in [2] was inactive. For the same compound, the Potency result (in [3]; in the experiment with Aromatase (Homo sapiens); in experiment [5]) was “inactive” throughout.

Consider `CCCCCCCCSCCO`, for which the Potency entry (in experiment [1]; in [3]; in experiment [4]; with Aromatase (Homo sapiens); in experiment [5]) was “inactive” in each case. The outcome in [2] was inactive.

As to `CCCCCCOC(=O)C(C)C`, the Potency entry (in experiment [1]; in experiment [3]; in experiment [4]; with Aromatase (Homo sapiens); in experiment [5]) was “inactive” in each case. Moreover, the outcome in experiment [2] was inactive.

On to `CCCCCCCC/C=C\CCCCCCCC(=O)OC(CO)CO`, for which the Potency entry (in [1]; in experiment [3]; in [4]; with Aromatase (Homo sapiens); in experiment [5]) was “inactive” each time. The compound was classed as inactive in experiment [2].

In the case of `CC1CC(O)CC(C)(C)C1` (centres undefined), the Potency result (in [1]; in experiment [3]; in experiment [4]; with Aromatase (Homo sapiens); in experiment [5]) was “inactive” in each case. For the same compound, the compound was called inactive in [2].

`CCOC(=O)c1ccccc1OC`: the Potency entry (in experiment [1]; in experiment [3]; in experiment [4]; with Aromatase (Homo sapiens); in [5]) was “inactive” each time. Further, in experiment [2], the compound was called inactive.

Consider `CCOC(=O)C(C)Oc1ccc(Oc2nc3ccc(Cl)cc3o2)cc1` (centres undefined), for which the Potency entry (in experiment [1]; in experiment [3]; in experiment [4]; with Aromatase (Homo sapiens); in experiment [5]) was “inactive” throughout. For the same compound, the compound was classed as inactive in [2].

`CN(C)C(=O)Nc1ccc(Oc2ccc(Cl)cc2)cc1`: in experiment [1], the Potency was 54.5 µM (active). In addition, the compound was called inactive in [2]. Moreover, the Potency entry in experiment [3] and in experiment [5] was “inactive” each time.

For the compound `O=C(CCCCCCCCC#CI)Oc1ccccc1`, the Potency in experiment [1] was 13.3 µM (active). Moreover, the result in experiment [2] was inactive. For the same compound, the Potency entry (in experiment [4]; in the experiment with Aromatase (Homo sapiens); in [5]) was “inactive” throughout.

For `NCC1CCCC(CN)C1` (centres undefined), the Potency entry (in experiment [1]; in [3]; in experiment [4]; in the experiment with Aromatase (Homo sapiens); in experiment [5]) was “inactive” each time. Besides, the outcome in experiment [2] was inactive.

`O=C(CCCN1CCN(c2ccc(F)cc2)CC1)NC1c2ccccc2CSc2ccccc21` (centres undefined): the Potency was 10.6 µM (active) in experiment [1] and 21.3 µM [inconclusive] (active) in [6]. Further, the Potency entry in [3], in [7] and in experiment [8] was “inactive” each time.

As for `Cc1ccc(Nc2nccc(N(C)c3ccc4c(C)n(C)nc4c3)n2)cc1S(N)(=O)=O`, in experiment [1], the Potency is 6.68 µM (active). Moreover, the result in experiment [2] was inactive. The Potency result in experiment [7] is “inactive”.

`Cc1oc(C)c(C(=O)Nc2ccccc2)c1C`: the Potency in experiment [1] was 24.3 µM (active); in the experiment with Aromatase (Homo sapiens), 13.7 µM (active). Also, the compound was called inactive in experiment [2]. The Potency result in experiment [7] and in experiment [5] was “inactive” throughout.

Turning to `CO[C@H]1O[C@H](CO)[C@@H](O)[C@H](O)[C@H]1O`, the Potency result (in [1]; in [3]; in [4]; with Aromatase (Homo sapiens); in experiment [5]) was “inactive” each time. Also, in experiment [2], the compound was called inactive.

Consider `CCc1cccc(N(C)C(N)=Nc2cccc3ccccc23)c1`, for which the Potency in experiment [1] is 21.1 µM (active). Further, the call in experiment [2] was inactive. The Potency entry (in the experiment with Aromatase (Homo sapiens); in experiment [5]) was “inactive” in each case.

On to `C[N+](C)(C)CCOC(N)=O`, for which the Potency entry (in [1]; in experiment [3]; in experiment [4]; with Aromatase (Homo sapiens); in experiment [5]) was “inactive” each time. Also, the compound was called inactive in experiment [2].

Turning to `O=C(O)c1ccc(CO)o1`, the Potency entry (in [1]; in [3]; in experiment [4]; with Aromatase (Homo sapiens); in experiment [5]) was “inactive” each time. For the same compound, in experiment [2], the outcome was inactive.

In the case of `CC(=O)Nc1ccccc1C`, the Potency result (in experiment [1]; in experiment [7]; in experiment [8]; in experiment [4]; with Aromatase (Homo sapiens); in [5]) was “inactive” each time. Moreover, the compound was called inactive in experiment [2].

As to `C/C=C(\C)C(=O)OCCC(C)CCC=C(C)C` (centres undefined), the Potency entry in experiment [1], in experiment [3], in [4] and in experiment [5] was “inactive” throughout. Also, the compound was called inactive in [2].

Turning to `CN1CCN(CCCN2c3ccccc3Sc3ccc(S(=O)(=O)N(C)C)cc32)CC1`, the Potency in [1] is 11.4 µM (active). For the same compound, the compound was classed as inactive in experiment [2]. The Potency entry (in experiment [3]; in experiment [4]; with Aromatase (Homo sapiens); in [5]) was “inactive” each time.

Take `C[N+]1(C)CCC(=C(c2ccccc2)c2ccccc2)CC1`: the Potency entry (in [1]; in [3]; in experiment [4]; with Aromatase (Homo sapiens); in experiment [5]) was “inactive” each time. The call in experiment [2] was inactive.

As to `CCOC(=O)[C@@H](C)Oc1ccc(Oc2nc3ccc(Cl)cc3o2)cc1`, the Potency result (in experiment [1]; in experiment [3]; in experiment [4]; with Aromatase (Homo sapiens); in experiment [5]) was “inactive” throughout. Moreover, the outcome in experiment [2] was inactive.

On to `C=C(C)C(=O)OCCOC(=O)CC(C)=O`, for which the Potency result (in [1]; in experiment [3]; in experiment [4]; in the experiment with Aromatase (Homo sapiens); in [5]) was “inactive” throughout. The compound was called inactive in [2].
